# PfGluPho inh: PfG6PD (Plasmodium falciparum) enzyme inhibition; PfGluPho enzyme, NADPH resazurin-diaphorase fluorescence; inhibition, % at 20 µM; hit rate 0.78% among 350,000; AID 504690;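 active = inhibition reaching at least a set limit at 20 µM in the primary screen, cut at about 59% in these data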;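 note: 0% = DMSO wells with substrate and 100% = DMSO wells lacking glucose-6-phosphate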
# aDG glyco up: alpha-DG glycosylation activation. activation, % at 10 µM. AID 624168. Pro5-aDG cells, alpha-DG glycosylation AlphaScreen (IIH6); 0% Pro5, 100% B10-LARGE cell signal. hit rate 0.22% among 360,000;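 active = activation of at least 8% versus controls, or a plate z-score of at least 8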;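 note: Pro5 are CHO cells carrying HIG-tagged alpha-DG that lacks glycosylation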
# H9c2 protect: protects H9c2 cardiomyocytes from peroxide injury. H2O2 injury protection, ATPLite, 2 h. protection from H2O2 cell death, % at 20 µM. hit rate 0.63% among 360,000. AID 588492;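 active = compounds giving at least 50% protection of heart cells from peroxide-induced death in the single-dose screen, raw or plate-pattern-corrected value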;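 note: 0% = DMSO wells with peroxide and 100% = DMSO wells without peroxide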
# FAS TE block: inhibitors of human fatty acid synthase thioesterase domain. hit rate 0.67% among 360,000. recombinant FAS-TE, OMFH fluorogenic substrate, fluorescence endpoint. P49327. inhibition, % at 15 µM;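 active = compounds whose normalised, plate-corrected inhibition of enzyme fluorescence in the single-dose primary screen is 50% or more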;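 note: 0% = DMSO with enzyme and 100% = substrate without enzyme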
# Target sequence (P49327 whole entry, looked up, the tested form may be a part): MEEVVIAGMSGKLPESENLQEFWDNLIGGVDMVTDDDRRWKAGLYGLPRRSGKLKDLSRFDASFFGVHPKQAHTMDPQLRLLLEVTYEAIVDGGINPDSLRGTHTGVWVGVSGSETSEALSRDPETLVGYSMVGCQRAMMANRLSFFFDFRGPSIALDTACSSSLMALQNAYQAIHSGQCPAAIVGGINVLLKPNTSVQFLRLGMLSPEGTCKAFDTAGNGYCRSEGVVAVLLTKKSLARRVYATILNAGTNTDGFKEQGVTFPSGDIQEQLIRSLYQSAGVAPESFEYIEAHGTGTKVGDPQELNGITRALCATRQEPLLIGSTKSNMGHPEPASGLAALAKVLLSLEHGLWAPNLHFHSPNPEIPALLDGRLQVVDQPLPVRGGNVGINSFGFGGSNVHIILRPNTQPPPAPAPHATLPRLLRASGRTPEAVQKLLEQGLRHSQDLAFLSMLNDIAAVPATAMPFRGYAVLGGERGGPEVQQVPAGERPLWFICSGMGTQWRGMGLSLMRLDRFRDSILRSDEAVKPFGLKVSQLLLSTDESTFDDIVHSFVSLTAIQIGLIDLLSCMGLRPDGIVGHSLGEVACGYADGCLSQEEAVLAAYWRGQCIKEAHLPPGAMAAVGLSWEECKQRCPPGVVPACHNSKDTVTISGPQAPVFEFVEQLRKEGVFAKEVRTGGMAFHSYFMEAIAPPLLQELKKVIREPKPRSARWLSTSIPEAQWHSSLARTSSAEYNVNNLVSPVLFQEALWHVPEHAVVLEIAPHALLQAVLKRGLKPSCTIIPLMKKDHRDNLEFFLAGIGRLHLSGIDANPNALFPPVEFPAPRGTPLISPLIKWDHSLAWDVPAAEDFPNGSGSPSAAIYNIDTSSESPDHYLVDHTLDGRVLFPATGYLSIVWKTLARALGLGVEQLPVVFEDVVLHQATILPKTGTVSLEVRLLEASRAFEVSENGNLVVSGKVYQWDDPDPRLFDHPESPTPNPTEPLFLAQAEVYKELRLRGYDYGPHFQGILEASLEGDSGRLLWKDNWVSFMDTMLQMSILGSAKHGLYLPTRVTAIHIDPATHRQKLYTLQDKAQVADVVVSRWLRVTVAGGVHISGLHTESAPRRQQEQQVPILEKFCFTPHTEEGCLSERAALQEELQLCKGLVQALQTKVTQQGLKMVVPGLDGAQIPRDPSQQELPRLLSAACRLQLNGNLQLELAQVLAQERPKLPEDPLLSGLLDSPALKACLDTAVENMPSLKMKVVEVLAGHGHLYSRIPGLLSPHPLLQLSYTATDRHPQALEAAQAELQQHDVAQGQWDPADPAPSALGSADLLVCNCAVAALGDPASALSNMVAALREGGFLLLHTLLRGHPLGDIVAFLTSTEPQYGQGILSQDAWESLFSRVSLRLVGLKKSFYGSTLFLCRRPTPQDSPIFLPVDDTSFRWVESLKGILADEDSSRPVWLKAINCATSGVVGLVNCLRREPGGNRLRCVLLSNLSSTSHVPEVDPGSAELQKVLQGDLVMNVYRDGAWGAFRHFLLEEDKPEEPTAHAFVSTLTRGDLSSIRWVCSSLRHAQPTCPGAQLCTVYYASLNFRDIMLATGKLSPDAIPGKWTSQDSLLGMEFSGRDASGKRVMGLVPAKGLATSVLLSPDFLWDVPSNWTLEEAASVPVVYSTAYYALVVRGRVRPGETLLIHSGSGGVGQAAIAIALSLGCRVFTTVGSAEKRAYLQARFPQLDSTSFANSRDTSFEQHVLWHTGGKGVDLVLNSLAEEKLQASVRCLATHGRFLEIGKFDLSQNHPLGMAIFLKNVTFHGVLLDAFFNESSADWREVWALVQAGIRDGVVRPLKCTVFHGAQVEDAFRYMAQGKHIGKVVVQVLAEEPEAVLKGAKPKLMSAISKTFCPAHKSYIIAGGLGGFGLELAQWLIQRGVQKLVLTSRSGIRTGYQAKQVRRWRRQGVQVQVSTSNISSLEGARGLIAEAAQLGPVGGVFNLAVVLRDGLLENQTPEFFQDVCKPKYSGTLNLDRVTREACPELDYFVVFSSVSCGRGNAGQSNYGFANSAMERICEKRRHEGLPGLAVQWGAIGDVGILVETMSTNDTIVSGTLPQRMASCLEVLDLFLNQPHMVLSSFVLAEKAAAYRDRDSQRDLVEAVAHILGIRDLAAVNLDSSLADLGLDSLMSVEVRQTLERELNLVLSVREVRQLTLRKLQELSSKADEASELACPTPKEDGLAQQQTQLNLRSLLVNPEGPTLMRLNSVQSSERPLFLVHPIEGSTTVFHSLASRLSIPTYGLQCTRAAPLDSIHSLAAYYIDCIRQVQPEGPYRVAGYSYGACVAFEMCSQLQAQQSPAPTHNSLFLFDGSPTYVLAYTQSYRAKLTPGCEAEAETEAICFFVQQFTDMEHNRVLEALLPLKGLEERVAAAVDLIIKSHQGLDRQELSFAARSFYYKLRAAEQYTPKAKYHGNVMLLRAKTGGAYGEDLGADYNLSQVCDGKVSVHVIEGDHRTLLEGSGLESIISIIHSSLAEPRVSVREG
# CRFR2-BP antag: antagonists of CRF-binding protein/CRF-R2 receptor complex | AID 588475 | HEK293 CRF-R2/CRF-BP, CRF-induced calcium fluorescence | inhibition, % at 11.8 µM | hit rate 0.59% among 350,000;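 active = inhibition of the ligand-induced calcium signal above about 50% at the single tested concentration, limit read from the data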
# CRFBP-R2 agonist: CRF-BP/CRF-R2 complex agonism | HEK293 CRF-R2/CRF-BP, calcium dye fluorescence (FLIPR); percent of saturating CRF peptide response | activation, % at 13.2 µM | hit rate 0.46% among 350,000 | AID 588473;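 active = activation of at least 50%, plus an integration ratio under a set limit after plate pattern correction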;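 note: plate controls were neutral control wells without compound for no effect and CRF at EC100 for full effect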
# * = called active by the depositor; x = not tested or not shown. Hits are enriched below; roughly 3.2% of the tested compounds scored in any of these assays.
SMILES,PfGluPho inh,aDG glyco up,H9c2 protect,FAS TE block,CRFR2-BP antag,CRFBP-R2 agonist
COCCCNC(=O)/C(C#N)=C1\N=C(NC(=O)c2cccs2)c2ccccc21,11,0,58*,5,-5,0
O=[N+]([O-])c1cccnc1N/N=C/c1ccccc1O,-2,0,30,3,15,-4
CCCCC[n+]1ccn(C2=C([O-])c3ccccc3C(=O)/C2=N\S(=O)(=O)c2ccc(Br)cc2)c1,24,5.8*,-10,7,8,-1
CCc1nnc(NS(=O)(=O)c2ccc(N=Cc3c(C)[nH]n(-c4cccc(Cl)c4)c3=O)cc2)s1,-2,0,-12,10,51*,-1
Cc1ccc(NC(=O)C(C)OC(=O)Cn2[nH]c(=O)c3ccccc3c2=O)cc1 (stereo unspecified),-6,1,17,-4,4,-1
CCOC(=O)c1c(NC(=O)CC2Nc3cc(C)c(C)cc3NC2=O)sc(C)c1C (stereo unspecified),-1,0,7,-8,0,1
CCc1sc(C(=O)Nc2nc(-c3ccccn3)cs2)cc1C,10,2,51*,7,14,-1
CCOc1ccc(NC(=O)c2cc3c(C)nc4ccccc4c3o2)cc1,11,0,61*,-2,-2,1
C/C(=N\NC(=S)Nc1cccc(C)c1)c1cccc(N)c1,6,0,18,-3,18,-3
COc1ccc(C(N)c2csc(Nc3cc(Oc4ccccc4)ncn3)n2)cc1 (stereo unspecified),x,2,5,-5,x,x
O=C(Nc1cccc(Cl)c1)c1cc(N=Nc2ccc([N+](=O)[O-])cc2Cl)ccc1O,-7,0,-21,28,69*,31
COc1ccc(Cc2nnc(NC(=O)CS(=O)(=O)c3ccccc3)s2)cc1OC,-17,0,-1,-5,9,-2
O=C(NC(=S)Nc1ccc(Cl)cn1)c1cc([N+](=O)[O-])ccc1N1CCOCC1,11,0,-2,41,-14,2
Cc1ccc(S(=O)(=O)Nc2ccc3ccccc3c2[N+](=O)[O-])cc1,-27,0,-6,3,90*,-9
O=C(COC(=O)[C@H](Cc1ccccc1)NC(=O)c1ccco1)NCc1ccccc1,6,0,4,-5,-72,79*
O=C(Cn1cccc1C(=O)c1ccccc1)NCCCN1CCOCC1,-14,0,-4,-12,13,-1
CCN(CC)c1ccc2cc(-c3nc4ccccc4[nH]3)c(=O)oc2c1,21,2,-22,-171,-190,227*
COc1cc(/C=C/C(=O)Nc2nnc(CC(C)C)s2)cc(OC)c1OC,-3,0,-6,-13,-26,-1
Cc1ccc(N2C(=O)C3C(C(=O)c4ccccc4)=NN(c4ccccc4)C3C2=O)cc1 (stereo unspecified),-26,0,9,42,-86,90*
CCOC(=O)c1c(N)sc(C(=O)N2CCCCC2)c1C,-27,0,-2,-8,61*,0
COC(=O)/C=c1/s/c(=C(\C#N)C(=O)NCc2ccco2)n(-c2ccccc2)c1=O,28,1,12,-3,78*,7
COC(=O)c1sc(NC(=S)NC(=O)c2cccc(C)c2)nc1C,-11,0,-13,-7,17,65*
O=c1oc(Cl)c(Cl)c2ccccc12,16,0,-21,92*,-3,-1
COc1ccc(N(CC(=O)N/N=C/c2ccco2)S(=O)(=O)c2ccccc2)cc1Cl,-1,0,4,30,-14,-3
COC(=O)Cc1ccc(NC(=S)NCCC(C)C)cc1,-17,0,-5,-1,88*,-2
SMILES,PfGluPho inh,aDG glyco up,H9c2 protect,FAS TE block,CRFR2-BP antag,CRFBP-R2 agonist
Cc1cccc(C)c1NC(=O)Cc1cccs1,18,0,-2,-6,78*,1
COc1ccc(-c2nc3scc(-c4ccc(OC)c(OC)c4)c3c(=O)o2)cc1,11,0,-2,9,57*,-1
Cc1ccc(NC(=O)c2nc[nH]c2C(=O)NCCCCCNC(=O)OC(C)(C)C)cc1,22,1,55*,13,0,-1
COC(=O)Oc1nsnc1N1CCOCC1,61*,0,2,-5,2,0
Cc1[nH]n(-c2ccccc2)c(=O)c1/C=N/N1CCOCC1,-9,0,3,-8,7,2
Cc1nc2c(C)c(C)c(C)c(C)c2nc1C,3,0,-1,-4,12,0
COc1ccccc1/C=C/C(=O)NCC(=O)N/N=C/c1ccc(C)o1,-15,0,5,-4,2,1
COc1ccc(CCn2c(=N)c(C(=O)NCCN3CCOCC3)cc3c(=O)n4ccccc4nc32)cc1OC,1,0,20,-7,8,-1
COc1ccccc1-c1ccc(SCc2cccc(F)c2)nn1,10,0,-26,27,53*,0
Cc1ccc(Cn2c(SCC(=O)NCC3CCCO3)nc3ccsc3c2=O)cc1 (stereo unspecified),-8,0,4,-2,54*,2
COc1ccccc1NC(=O)Nc1nc(C(N)Cc2ccc(Cl)cc2)cs1 (stereo unspecified),x,1,-17,-9,x,x
CCc1ccc(Nc2n[n+](-c3ccccc3)c(-c3ccc(N(CC)CC)cc3)s2)cc1,25,0,-11,-127,-101,67*
CC(C)(C)C(=O)CSc1ccc(S(=O)(=O)N2CCN(Cc3ccccc3)CC2)cn1,-4,0,-6,29,6,-1
CCCCc1cc(=O)oc2cc(O)ccc12,-11,0,52*,-2,6,4
COc1cc(CCC(=O)NC2(C)CCS(=O)(=O)C2)cc(OC)c1OC (stereo unspecified),12,0,-4,-8,53*,-2
CCOC(=O)c1sc(NC(=O)c2cccc(S(=O)(=O)N3CCN(C)CC3)c2)cc1C,8,0,1,-10,67*,-2
O=C1C(Nc2ccccc2)=C(N2CCCCC2)C(=O)c2ccccc21,26,2,-30,2,-3,0
COc1ccccc1-n1c(=O)c(C#N)c(-c2ccc([N+](=O)[O-])cc2)c2cc(C(=O)c3cc(F)ccc3O)cnc21,13,0,7,0,19,0
CC(C)N1CCc2c(sc(NC(=O)c3ccco3)c2C(N)=O)C1,4,2,1,-4,5,27
O=C1C2C(C(=O)N1/N=C/c1ccc([N+](=O)[O-])o1)C1C=CC2C12CC2 (stereo unspecified),24,1,8,-11,6,-4
CNC(=S)N1CCN(CCNC2=CC(=O)CC(C)(C)C2)CC1,0,0,3,-7,15,-3
O=C(NCCc1ccccc1)c1ccc(NC(=O)C2CC2)cc1,7,1,8,-6,3,1
Nc1cc(=O)[nH]c(=O)n1CC1CC1,-4,0,4,-9,12,1
CCOC(=O)C1(C)CCCN1C(=O)c1ccc(Cl)nc1 (stereo unspecified),x,1,6,-6,x,x
COc1ccc(C(=O)N/N=C/c2sc3ccccc3c2O)cc1,13,1,23,0,-73,50*
